The text below walks through data of paper PMC7862700, “An all-to-all approach to the identification of sequence-specific readers for epigenetic DNA modifications on cytosine”.

Holding throughout (experiment): DAPPL (digital affinity profiling via proximity ligation, sequencing); 10 mM Tris-HCl pH 7.5, 50 mM NaCl, 1 mM DTT, 4% glycerol, room temperature, 30 min; GST-TFs on glutathione beads, 16-mer random dsDNA library, 0.1% formaldehyde crosslink after washing; high values mean tight binding
Common to all, as to conditions: protein: recombinant; tags: N-terminal GST; dsDNA, one strand shown

The target in one experiment is T1, FLI1 (Homo sapiens, UniProt Q01543 1-452).
T1 sequence: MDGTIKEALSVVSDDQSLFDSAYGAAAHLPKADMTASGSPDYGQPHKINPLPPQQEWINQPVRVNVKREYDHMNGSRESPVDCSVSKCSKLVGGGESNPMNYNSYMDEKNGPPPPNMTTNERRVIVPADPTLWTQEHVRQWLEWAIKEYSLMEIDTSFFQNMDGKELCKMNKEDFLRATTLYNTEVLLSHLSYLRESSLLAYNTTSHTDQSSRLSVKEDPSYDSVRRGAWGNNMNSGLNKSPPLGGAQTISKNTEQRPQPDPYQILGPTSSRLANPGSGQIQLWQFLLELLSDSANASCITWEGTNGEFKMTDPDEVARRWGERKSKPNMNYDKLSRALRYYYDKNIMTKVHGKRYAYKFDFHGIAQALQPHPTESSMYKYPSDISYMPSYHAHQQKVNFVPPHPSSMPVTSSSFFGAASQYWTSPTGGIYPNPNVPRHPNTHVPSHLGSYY
An outline of the steps: (§1)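 Binding signal is given per hexamer as its read frequency for a factor divided by its frequency in the tag-only sample. GST-fused human transcription factors were expressed in yeast, captured on glutathione beads, barcoded with DNA and pooled with that sample, then incubated with 200 nmole of a 16-mer random double-stranded DNA library in Tris/NaCl/DTT/glycerol buffer for 30 min at room temperature. The pools were then washed, crosslinked, proximity-ligated, amplified by PCR and sequenced on an Illumina NextSeq500.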

The target of the next experiment is T2, ELK1 (Homo sapiens, UniProt P19419 1-428).
T2 sequence: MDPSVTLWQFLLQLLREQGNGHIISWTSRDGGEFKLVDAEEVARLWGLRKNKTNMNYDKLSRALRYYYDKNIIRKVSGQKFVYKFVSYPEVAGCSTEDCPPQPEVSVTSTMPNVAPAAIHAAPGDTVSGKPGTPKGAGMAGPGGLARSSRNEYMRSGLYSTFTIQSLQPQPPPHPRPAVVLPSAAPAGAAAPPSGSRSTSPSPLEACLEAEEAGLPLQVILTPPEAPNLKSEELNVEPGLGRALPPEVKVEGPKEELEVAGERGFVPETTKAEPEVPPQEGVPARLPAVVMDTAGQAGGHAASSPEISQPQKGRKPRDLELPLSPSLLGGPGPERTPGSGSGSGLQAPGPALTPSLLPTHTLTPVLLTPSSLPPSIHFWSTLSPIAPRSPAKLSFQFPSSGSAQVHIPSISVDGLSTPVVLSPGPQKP
An outline of the steps:
as §1

A further experiment addresses T3, GABPA (Homo sapiens, UniProt Q06546 1-454).
T3 sequence: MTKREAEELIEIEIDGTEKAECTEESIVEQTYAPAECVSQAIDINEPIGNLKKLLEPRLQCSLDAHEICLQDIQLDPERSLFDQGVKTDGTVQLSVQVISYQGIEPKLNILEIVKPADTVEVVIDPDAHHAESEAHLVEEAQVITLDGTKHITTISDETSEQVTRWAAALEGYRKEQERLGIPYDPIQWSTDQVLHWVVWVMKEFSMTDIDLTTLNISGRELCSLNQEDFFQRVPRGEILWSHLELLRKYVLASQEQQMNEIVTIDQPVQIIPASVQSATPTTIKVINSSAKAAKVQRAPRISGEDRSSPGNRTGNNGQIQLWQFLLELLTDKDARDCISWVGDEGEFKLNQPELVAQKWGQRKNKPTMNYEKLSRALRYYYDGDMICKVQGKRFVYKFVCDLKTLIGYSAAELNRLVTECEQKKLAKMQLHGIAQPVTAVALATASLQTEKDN
An outline of the steps: as §1

In the next experiment the target is T4, ERG (Homo sapiens, UniProt P11308 1-479).
T4 sequence: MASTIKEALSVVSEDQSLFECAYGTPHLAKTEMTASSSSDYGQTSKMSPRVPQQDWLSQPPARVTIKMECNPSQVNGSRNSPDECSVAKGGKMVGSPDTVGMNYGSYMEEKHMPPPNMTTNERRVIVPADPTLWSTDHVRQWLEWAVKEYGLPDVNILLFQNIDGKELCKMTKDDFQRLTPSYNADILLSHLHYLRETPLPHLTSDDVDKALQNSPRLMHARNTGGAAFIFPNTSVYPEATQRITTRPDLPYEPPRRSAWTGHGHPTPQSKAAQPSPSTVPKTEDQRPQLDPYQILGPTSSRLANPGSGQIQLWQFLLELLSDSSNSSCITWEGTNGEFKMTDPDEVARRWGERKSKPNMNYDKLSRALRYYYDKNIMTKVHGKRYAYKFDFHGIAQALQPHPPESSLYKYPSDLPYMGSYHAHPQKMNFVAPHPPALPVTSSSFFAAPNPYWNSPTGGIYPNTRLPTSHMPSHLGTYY
Summed up: as §1

The next experiment addresses ELF1 (Homo sapiens, UniProt P32519 1-619). An outline of the steps:
as §1

The next experiment deals with T5, EHF (Homo sapiens, UniProt Q9NZC4 1-300).
T5 sequence: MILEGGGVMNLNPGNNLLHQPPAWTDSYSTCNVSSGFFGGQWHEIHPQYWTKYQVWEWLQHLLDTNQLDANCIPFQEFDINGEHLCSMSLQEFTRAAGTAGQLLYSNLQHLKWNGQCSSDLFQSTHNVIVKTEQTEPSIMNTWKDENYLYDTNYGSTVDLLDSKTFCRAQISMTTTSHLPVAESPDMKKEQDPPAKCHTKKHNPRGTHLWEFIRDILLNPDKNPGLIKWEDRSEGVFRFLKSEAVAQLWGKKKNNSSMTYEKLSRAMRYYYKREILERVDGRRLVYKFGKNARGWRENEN
An outline of the steps:
as §1

Another experiment has as its target SPI1 (Homo sapiens, UniProt P17947 1-270). An outline of the steps: as §1
The next experiment deals with SPIB (Homo sapiens, UniProt Q01892 1-262). An outline of the steps: as §1
The target in a further experiment is T6, ELK3 (Homo sapiens, UniProt P41970 1-407).
T6 sequence: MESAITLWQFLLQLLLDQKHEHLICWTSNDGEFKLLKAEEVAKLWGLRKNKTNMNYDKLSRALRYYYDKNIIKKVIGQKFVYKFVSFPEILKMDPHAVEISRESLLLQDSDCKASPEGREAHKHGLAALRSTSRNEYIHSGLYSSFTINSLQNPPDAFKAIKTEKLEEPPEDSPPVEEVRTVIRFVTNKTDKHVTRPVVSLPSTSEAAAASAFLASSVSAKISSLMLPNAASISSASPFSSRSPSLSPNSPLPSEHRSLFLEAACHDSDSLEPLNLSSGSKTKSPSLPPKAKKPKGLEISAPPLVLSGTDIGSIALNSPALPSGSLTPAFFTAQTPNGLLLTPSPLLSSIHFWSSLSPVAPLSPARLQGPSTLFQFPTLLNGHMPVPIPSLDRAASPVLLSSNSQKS
Summed up:
as §1

Chain of ELF1 (P32519 whole entry): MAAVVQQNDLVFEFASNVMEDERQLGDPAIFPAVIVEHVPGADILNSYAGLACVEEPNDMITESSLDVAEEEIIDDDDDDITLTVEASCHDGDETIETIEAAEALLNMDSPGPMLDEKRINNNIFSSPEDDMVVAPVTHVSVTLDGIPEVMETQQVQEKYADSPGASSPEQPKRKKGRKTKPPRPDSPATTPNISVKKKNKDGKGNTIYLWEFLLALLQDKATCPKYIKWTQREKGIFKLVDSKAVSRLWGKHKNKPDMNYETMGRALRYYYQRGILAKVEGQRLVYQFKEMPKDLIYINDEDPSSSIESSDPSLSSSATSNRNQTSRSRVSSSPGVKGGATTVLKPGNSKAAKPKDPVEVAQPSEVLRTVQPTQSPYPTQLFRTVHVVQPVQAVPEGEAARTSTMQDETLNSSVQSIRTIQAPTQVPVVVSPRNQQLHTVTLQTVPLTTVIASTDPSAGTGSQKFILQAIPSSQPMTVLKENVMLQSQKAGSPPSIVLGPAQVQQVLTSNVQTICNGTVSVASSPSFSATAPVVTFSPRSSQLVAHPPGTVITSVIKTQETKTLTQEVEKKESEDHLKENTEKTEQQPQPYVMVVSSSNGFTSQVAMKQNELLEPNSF
Chain of SPIB (Q01892 whole entry): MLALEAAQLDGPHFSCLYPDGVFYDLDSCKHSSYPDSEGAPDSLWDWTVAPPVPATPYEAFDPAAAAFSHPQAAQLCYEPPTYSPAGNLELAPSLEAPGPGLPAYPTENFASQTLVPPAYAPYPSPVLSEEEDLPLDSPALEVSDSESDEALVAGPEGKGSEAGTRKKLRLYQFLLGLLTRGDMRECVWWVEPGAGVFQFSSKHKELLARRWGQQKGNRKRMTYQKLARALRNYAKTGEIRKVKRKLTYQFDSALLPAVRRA

As for CCTAGC, the binding signal was 1.18 fold enrichment (6-mer frequency, TF over GST control) in the experiment with FLI1; 1.1 fold enrichment (6-mer frequency, TF over GST control) with ELK1; 1.31 fold enrichment (6-mer frequency, TF over GST control) with GABPA; 1.14 fold enrichment (6-mer frequency, TF over GST control) with ERG; 1.24 fold enrichment (6-mer frequency, TF over GST control) with ELF1; 1.2 fold enrichment (6-mer frequency, TF over GST control) with EHF. Also, the binding signal with SPI1 was 1.04 fold enrichment (6-mer frequency, TF over GST control); in the experiment with SPIB, 1.26 fold enrichment (6-mer frequency, TF over GST control); with ELK3 it was 1.22 fold enrichment (6-mer frequency, TF over GST control).

Turning to CATATA, the binding signal with FLI1 is 1.17 fold enrichment (6-mer frequency, TF over GST control); with ELK1 it was 1.07 fold enrichment (6-mer frequency, TF over GST control); with GABPA it was 1.14 fold enrichment (6-mer frequency, TF over GST control); with ERG, 1.08 fold enrichment (6-mer frequency, TF over GST control); in the experiment with ELF1 it was 1.12 fold enrichment (6-mer frequency, TF over GST control); in the experiment with EHF it was 1.06 fold enrichment (6-mer frequency, TF over GST control). Moreover, the binding signal with SPI1 is 1.06 fold enrichment (6-mer frequency, TF over GST control); in the experiment with SPIB it was 1.06 fold enrichment (6-mer frequency, TF over GST control); with ELK3, 1.22 fold enrichment (6-mer frequency, TF over GST control).

For the sequence ACGGAT, the binding signal was 1.27 fold enrichment (6-mer frequency, TF over GST control) with FLI1; 1.21 fold enrichment (6-mer frequency, TF over GST control) with ELK1; 1.21 fold enrichment (6-mer frequency, TF over GST control) in the experiment with GABPA; 1.37 fold enrichment (6-mer frequency, TF over GST control) with ERG; 1.22 fold enrichment (6-mer frequency, TF over GST control) with ELF1; 1.3 fold enrichment (6-mer frequency, TF over GST control) in the experiment with EHF. Also, the binding signal with SPI1 was 1.2 fold enrichment (6-mer frequency, TF over GST control); in the experiment with SPIB, 1.19 fold enrichment (6-mer frequency, TF over GST control); in the experiment with ELK3, 1.29 fold enrichment (6-mer frequency, TF over GST control).

For TGCTAT, the binding signal in the experiment with FLI1 is 1.42 fold enrichment (6-mer frequency, TF over GST control); with ELK1, 1.36 fold enrichment (6-mer frequency, TF over GST control); with GABPA it was 1.47 fold enrichment (6-mer frequency, TF over GST control); with ERG, 1.41 fold enrichment (6-mer frequency, TF over GST control); with ELF1 it was 1.46 fold enrichment (6-mer frequency, TF over GST control); in the experiment with EHF, 1.49 fold enrichment (6-mer frequency, TF over GST control). The binding signal with SPI1 is 1.33 fold enrichment (6-mer frequency, TF over GST control); with SPIB, 1.47 fold enrichment (6-mer frequency, TF over GST control); with ELK3, 1.63 fold enrichment (6-mer frequency, TF over GST control).

In the case of CTTTTG, the binding signal is 1.42 fold enrichment (6-mer frequency, TF over GST control) in the experiment with FLI1; 1.35 fold enrichment (6-mer frequency, TF over GST control) in the experiment with ELK1; 1.41 fold enrichment (6-mer frequency, TF over GST control) with GABPA; 1.25 fold enrichment (6-mer frequency, TF over GST control) with ERG; 1.34 fold enrichment (6-mer frequency, TF over GST control) in the experiment with ELF1; 1.32 fold enrichment (6-mer frequency, TF over GST control) in the experiment with EHF. For the same sequence, the binding signal is 1.6 fold enrichment (6-mer frequency, TF over GST control) in the experiment with SPI1; 1.42 fold enrichment (6-mer frequency, TF over GST control) in the experiment with SPIB; 1.23 fold enrichment (6-mer frequency, TF over GST control) with ELK3.

TCCAAG: the binding signal with FLI1 was 1.16 fold enrichment (6-mer frequency, TF over GST control); in the experiment with ELK1, 1.1 fold enrichment (6-mer frequency, TF over GST control); in the experiment with GABPA, 1.16 fold enrichment (6-mer frequency, TF over GST control); with ERG, 1.02 fold enrichment (6-mer frequency, TF over GST control); with ELF1 it was 1.17 fold enrichment (6-mer frequency, TF over GST control); with EHF, 1.06 fold enrichment (6-mer frequency, TF over GST control). The binding signal with SPI1 was 1.03 fold enrichment (6-mer frequency, TF over GST control); in the experiment with SPIB it was 1.09 fold enrichment (6-mer frequency, TF over GST control); in the experiment with ELK3, 1.08 fold enrichment (6-mer frequency, TF over GST control).

As to TTTCGA, the binding signal is 1.36 fold enrichment (6-mer frequency, TF over GST control) with FLI1; 1.45 fold enrichment (6-mer frequency, TF over GST control) with ELK1; 1.51 fold enrichment (6-mer frequency, TF over GST control) with GABPA; 1.37 fold enrichment (6-mer frequency, TF over GST control) in the experiment with ERG; 1.56 fold enrichment (6-mer frequency, TF over GST control) with ELF1; 1.49 fold enrichment (6-mer frequency, TF over GST control) with EHF. Besides, the binding signal with SPI1 is 1.35 fold enrichment (6-mer frequency, TF over GST control); with SPIB it was 1.48 fold enrichment (6-mer frequency, TF over GST control); with ELK3, 1.52 fold enrichment (6-mer frequency, TF over GST control).
